Measurements taken from PubChem BioAssay (EPA / NIEHS).
A structure can be active in one record and inactive in another. The source made the active and inactive calls. Rule for the calls: active = hit-call score of the fitted dose curve at least 0.9, where 1 is the maximum; inactive = score below 0.9.

read-out: CD69, CD69 (gene 969); assay: BSK_SAg_CD69: BioMAP Diversity Plus: SAg Assay for CD69 Biomarker Activity (AID 2283089); conditions: primary human HUVEC with PBMC; actives raise or lower the signal;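 for AC50: cell surface CD69 protein quantified by ELISA with fluorescence detection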
How it was run: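 Endothelial/PBMC co-culture; chemical added; 24 h incubation; CD69 ELISA with fluorescence detection; bidirectional fit vs DMSO.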

Chain of E-selectin (Homo sapiens) (P16581 whole entry, looked up): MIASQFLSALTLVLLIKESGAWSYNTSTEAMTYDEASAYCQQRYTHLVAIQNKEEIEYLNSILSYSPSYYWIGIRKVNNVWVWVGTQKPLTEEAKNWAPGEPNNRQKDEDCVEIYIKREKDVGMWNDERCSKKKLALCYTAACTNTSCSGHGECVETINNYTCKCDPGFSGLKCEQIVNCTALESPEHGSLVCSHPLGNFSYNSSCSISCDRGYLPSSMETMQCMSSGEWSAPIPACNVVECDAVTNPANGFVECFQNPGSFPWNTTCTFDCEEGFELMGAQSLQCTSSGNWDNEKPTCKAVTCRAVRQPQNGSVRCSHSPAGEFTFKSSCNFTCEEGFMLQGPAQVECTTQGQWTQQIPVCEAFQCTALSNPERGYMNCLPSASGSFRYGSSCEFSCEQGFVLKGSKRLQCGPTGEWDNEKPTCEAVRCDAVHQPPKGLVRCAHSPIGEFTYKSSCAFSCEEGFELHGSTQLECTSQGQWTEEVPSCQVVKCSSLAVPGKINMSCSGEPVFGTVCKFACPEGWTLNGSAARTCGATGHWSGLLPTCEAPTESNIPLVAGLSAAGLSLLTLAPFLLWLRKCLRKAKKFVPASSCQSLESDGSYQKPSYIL

SMILES | outcome | AC50
O=C(Oc1ccc(Br)cc1)N1CCN2CCC1CC2 | inactive | –
ClC1=C(Cl)[C@]2(Cl)[C@H]3[C@H]([C@@H]4C=C[C@H]3C4)[C@@]1(Cl)C2(Cl)Cl | – | 27.5 µM (active)
CCCCCCCCCCCCCN1CC(C)OC(C)C1 (configuration not stated) | inactive | –
CN(C)c1ccc(C(=O)c2ccc(N(C)C)cc2)cc1 | inactive | –
Cc1ccc([N+](=O)[O-])cc1 | inactive | –
CN(C)[C@@H]1C(=O)C(C(N)=O)=C(O)[C@@]2(O)C(=O)C3=C(O)c4c(O)cccc4[C@@](C)(O)[C@H]3C[C@@H]12 | inactive | –
C[C@]12C=CC3=C4CCC(=O)C=C4CC[C@H]3[C@@H]1CC[C@@H]2O | inactive | –
O=[N+]([O-])C(Br)(CO)CO | – | 28.5 µM (active)
O=Cc1ccco1 | inactive | –
c1ccc(N=Nc2ccccc2)cc1 | inactive | –
Cn1cc(-c2ccccc2)c(=O)c(-c2cccc(C(F)(F)F)c2)c1 | inactive | –
CCOc1cccc(C2(N3CCN(c4ccccc4)CC3)CCC(C)CC2)c1 (configuration not stated) | inactive | –
[O-][Cl+]O | inactive | –
CCN(CC)N=O | inactive | –
CCCSC(=O)N(CCC)CCC | inactive | –
CC(C)(O)c1cnn2c(-c3ccc(F)c(-c4c(F)cccc4C#N)c3)cnc2n1 | inactive | –
c1ccc(NNc2ccccc2)cc1 | inactive | –
Clc1ccc(Cl)c(Cl)c1 | inactive | –
CC(C)COC(=O)c1ccccc1C(=O)OCC(C)C | – | 20 µM (active)
CN(C)C(=O)Nc1ccc(Cl)cc1 | inactive | –
[As]#[In] | inactive | –
COP(=S)(OC)SCN1C(=O)c2ccccc2C1=O | inactive | –
N#CC(Br)(Br)C(N)=O | inactive | –
C=CCc1ccc2c(c1)OCO2 | inactive | –
COC(=O)c1ccccc1N | inactive | –
CCC12COCN1COC2 | inactive | –

read-out: Monocyte Chemoattractant Protein-1 (MCP1), CCL2 (gene 6347); assay: BSK_SAg_MCP1: BioMAP Diversity Plus: SAg Assay for Monocyte Chemoattractant Protein-1 (MCP1) Biomarker Activity (AID 2283090); conditions: primary human HUVEC with PBMC; actives raise or lower the signal
How it was run: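 MCP-1 levels in the endothelial–PBMC SAg co-culture were quantified by ELISA at 24 h post-dosing; both increases and decreases versus DMSO scored. Cytotoxicity monitored by SRB total protein in parallel cultures.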

SMILES | outcome | AC50
O=C(Oc1ccc(Br)cc1)N1CCN2CCC1CC2 | inactive | –
ClC1=C(Cl)[C@]2(Cl)[C@H]3[C@H]([C@@H]4C=C[C@H]3C4)[C@@]1(Cl)C2(Cl)Cl | – | 31.3 µM (active)
CCCCCCCCCCCCCN1CC(C)OC(C)C1 (configuration not stated) | inactive | –
CN(C)c1ccc(C(=O)c2ccc(N(C)C)cc2)cc1 | inactive | –
Cc1ccc([N+](=O)[O-])cc1 | inactive | –
CN(C)[C@@H]1C(=O)C(C(N)=O)=C(O)[C@@]2(O)C(=O)C3=C(O)c4c(O)cccc4[C@@](C)(O)[C@H]3C[C@@H]12 | inactive | –
C[C@]12C=CC3=C4CCC(=O)C=C4CC[C@H]3[C@@H]1CC[C@@H]2O | inactive | –
O=[N+]([O-])C(Br)(CO)CO | – | 31.1 µM (active)
O=Cc1ccco1 | inactive | –
c1ccc(N=Nc2ccccc2)cc1 | inactive | –
Cn1cc(-c2ccccc2)c(=O)c(-c2cccc(C(F)(F)F)c2)c1 | inactive | –
CCOc1cccc(C2(N3CCN(c4ccccc4)CC3)CCC(C)CC2)c1 (configuration not stated) | inactive | –
[O-][Cl+]O | inactive | –
CCN(CC)N=O | inactive | –
CCCSC(=O)N(CCC)CCC | inactive | –
CC(C)(O)c1cnn2c(-c3ccc(F)c(-c4c(F)cccc4C#N)c3)cnc2n1 | inactive | –
c1ccc(NNc2ccccc2)cc1 | inactive | –
Clc1ccc(Cl)c(Cl)c1 | inactive | –
CC(C)COC(=O)c1ccccc1C(=O)OCC(C)C | inactive | –
CN(C)C(=O)Nc1ccc(Cl)cc1 | inactive | –
[As]#[In] | inactive | –
COP(=S)(OC)SCN1C(=O)c2ccccc2C1=O | inactive | –
N#CC(Br)(Br)C(N)=O | inactive | –
C=CCc1ccc2c(c1)OCO2 | inactive | –
COC(=O)c1ccccc1N | inactive | –
CCNS(=O)(=O)C(F)(F)C(F)(F)C(F)(F)C(F)(F)C(F)(F)C(F)(F)C(F)(F)C(F)(F)F | inactive | 48.7 µM (active)
CCC12COCN1COC2 | inactive | –

read-out: E-selectin (Homo sapiens) (UniProt P16581); assay: BSK_SAg_Eselectin: BioMAP Diversity Plus: SAg Assay for Eselectin Biomarker Activity (AID 2283091); conditions: primary human HUVEC with PBMC; actives raise or lower the signal
How it was run: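 Endpoint values derive from bidirectional fitting relative to DMSO, using ELISA-measured E-selectin in a human vascular co-culture (umbilical vein endothelium plus PBMC) sampled 24 h after dosing.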

SMILES | outcome | AC50
O=C(Oc1ccc(Br)cc1)N1CCN2CCC1CC2 | inactive | –
ClC1=C(Cl)[C@]2(Cl)[C@H]3[C@H]([C@@H]4C=C[C@H]3C4)[C@@]1(Cl)C2(Cl)Cl | – | 32.7 µM (active)
CCCCCCCCCCCCCN1CC(C)OC(C)C1 (configuration not stated) | inactive | –
CN(C)c1ccc(C(=O)c2ccc(N(C)C)cc2)cc1 | inactive | –
Cc1ccc([N+](=O)[O-])cc1 | inactive | –
O=[N+]([O-])C(Br)(CO)CO | – | 24.7 µM (active)
O=Cc1ccco1 | inactive | –
Cn1cc(-c2ccccc2)c(=O)c(-c2cccc(C(F)(F)F)c2)c1 | inactive | –
CCOc1cccc(C2(N3CCN(c4ccccc4)CC3)CCC(C)CC2)c1 (configuration not stated) | inactive | –
CCN(CC)N=O | inactive | –
CCCSC(=O)N(CCC)CCC | inactive | –
CC(C)(O)c1cnn2c(-c3ccc(F)c(-c4c(F)cccc4C#N)c3)cnc2n1 | inactive | –
c1ccc(NNc2ccccc2)cc1 | inactive | –
Clc1ccc(Cl)c(Cl)c1 | inactive | –
CC(C)COC(=O)c1ccccc1C(=O)OCC(C)C | – | 20 µM (active)
CN(C)C(=O)Nc1ccc(Cl)cc1 | inactive | –
[As]#[In] | inactive | –
COP(=S)(OC)SCN1C(=O)c2ccccc2C1=O | inactive | –
N#CC(Br)(Br)C(N)=O | inactive | –
C=CCc1ccc2c(c1)OCO2 | inactive | –
CCNS(=O)(=O)C(F)(F)C(F)(F)C(F)(F)C(F)(F)C(F)(F)C(F)(F)C(F)(F)C(F)(F)F | inactive | 30 µM (active)
CCC12COCN1COC2 | inactive | –
